Screening results from PubChem.
SKN-1 inh: inhibitors of C. elegans SKN-1 | AID 624304 | hit rate 0.49% among 360,000 | C. elegans VP596 Pgst-4::GFP/RFP ratio, acrylamide-induced, 24 h | inhibition, % at 21.8 µM;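 active = interference check ratio from 0.5 to 1.5 plus GFP to RFP signal ratio inhibition reaching or exceeding a fixed threshold, cut at about 30% in these data, passing the limit was not always enough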
M1 PAM: human CHRM1 positive allosteric modulation; P11229; CHO-K1 hM1, Fluo-8 calcium fluorescence, ACh EC20; 0% = ACh EC20, 100% = maximal ACh; activation, % at 3 µM; hit rate 0.088% among 360,000; AID 588819; in the data active = activation above about 19%, passing the limit was not always enough
ATG4B inh: inhibitors of human ATG4B cysteine protease; Q9Y4P1; ATG4B cleavage of LC3-PLA2, NBD-HPC fluorescence, 1 h; inhibition, % at 8.33 µM; hit rate 0.51% among 340,000; AID 504462; in the data active = inhibition above about 40%
Target sequence (Q9Y4P1 whole entry, looked up): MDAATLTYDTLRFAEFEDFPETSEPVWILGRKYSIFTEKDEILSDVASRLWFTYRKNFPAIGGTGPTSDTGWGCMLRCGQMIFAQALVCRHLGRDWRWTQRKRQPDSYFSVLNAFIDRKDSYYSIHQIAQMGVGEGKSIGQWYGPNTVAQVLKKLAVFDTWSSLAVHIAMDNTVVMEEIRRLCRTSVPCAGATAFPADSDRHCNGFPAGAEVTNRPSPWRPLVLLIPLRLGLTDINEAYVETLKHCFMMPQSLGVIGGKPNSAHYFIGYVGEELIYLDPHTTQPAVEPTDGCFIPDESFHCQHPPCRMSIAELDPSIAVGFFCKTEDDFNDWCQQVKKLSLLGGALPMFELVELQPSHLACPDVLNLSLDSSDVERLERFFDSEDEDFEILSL
Myeloid diff 2: myeloid differentiation induction; ER-HoxA9 myeloid progenitors, lysozyme-GFP differentiation, flow cytometry; calls only at 10 µM; hit rate 1% among 360,000;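 active = normalized GFP-positive differentiation at or above the plate's own cutoff, the solvent-only control mean plus 3 SD; inconclusive = no clear call, values can overlap the other calls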;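 also: cells exposed to compound for four days before flow analysis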
M1 ag: activates human CHRM1 receptor | P11229 | CHO-K1 hM1, Fluo-8 calcium fluorescence, agonist mode; 0% DMSO, 100% acetylcholine EC100 | activation, % at 3 µM | hit rate 0.33% among 360,000;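 active = activation above the run's mean compound activation plus 3 SD, cut at about 16% in these data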;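 also: peak over basal fluorescence ratio within a 140 s kinetic read after compound addition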
M1 antag: antagonists of human M1 muscarinic receptor; P11229; CHO-K1 hM1, Fluo-8 calcium fluorescence, ACh EC80 antagonist; inhibition, % at 3 µM; hit rate 1.3% among 360,000;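 active = percent inhibition above its own plate's cutoff, namely the mean of that plate's compound wells plus 3 SD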;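 also: peak over basal fluorescence ratio during 140 s after agonist addition; 0% = ACh EC80 plus DMSO and 100% = DMSO alone without agonist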
Active calls of the source: *; i = inactive; ? = inconclusive; · = no result given; + = active, no number. Only some compounds are listed: those with a hit (about 3.5% of all), similar ones and a draw of the others.

SMILES | SKN-1 inh | M1 PAM | ATG4B inh | Myeloid diff 2 | M1 ag | M1 antag
CN(Cc1ccon1)C(=O)CC1C(=O)NCCN1CC1CCCCC1 (stereo not given) | 3.4 | 8.9 | 14.0 | i | -5.9 | -1.0
CCCCN(CCCC)c1cn[nH]c(=O)c1Cl | -1.2 | -20.8 | -5.9 | i | -7.2 | 26.9*
COc1ccc(C(O)c2ncc(-c3ccccc3Cl)[nH]2)cc1 (stereo not given) | -0.5 | -0.8 | · | i | 1.8 | -7.6
N#Cc1c(-c2ccccc2)c(C#N)c2nc3ccccc3n2c1N | 2.1 | -8.5 | -9.6 | + | 2.6 | 13.6
Clc1ncccc1-c1nnn(-c2ccccc2)n1 | 25.9 | 7.1 | -7.7 | i | -6.0 | 2.0
CCCCCCCCN1C(=O)[C@H](CC(=O)N2CCSCC2)C[C@@]2(C(=O)OC)CC(C)(C)CC=C12 | 0.1 | · | · | i | · | ·
CC(=O)c1cccc(CN2CCCC(C(=O)c3ccc4c(c3)OCO4)C2)c1 (stereo not given) | 1.0 | -25.8 | 0.7 | i | -10.2 | 71.7*
CN1OC[C@@H]2C(=O)N3CCc4c([nH]c5ccccc45)[C@@H]3C[C@@H]21 | -10.3 | 2.1 | · | i | -0.4 | -8.0
COc1ccc(NS(=O)(=O)c2ccc(N3CCCCC3)c(NC(=O)C(C)NC(N)=O)c2)cc1 (stereo not given) | 17.3 | 4.1 | -13.2 | i | -1.1 | 1.3
O=c1[nH]cnc2c1ncn2-c1ccc(N(CCO)CCO)cc1 | 0.8 | 4.8 | 2.7 | i | 0.2 | -11.2
O=C(O)CCCCCN1C(=O)/C(=C\c2ccc(-c3ccc(Cl)cc3)o2)SC1=S | -12.4 | 9.2 | 7.0 | + | -0.6 | -10.1
Cc1[nH]c2ccccc2c1/C=N\NC(=O)c1ccco1 | 3.1 | 24.3* | -0.3 | i | 0.7 | -19.6
CCCCSc1nc(N)nc2c1ncn2C1OC(CO)C(O)C1O (stereo not given) | 3.6 | 8.4 | -3.4 | i | -1.2 | -13.2
Cc1nc2c(OCc3ccc(C(F)(F)F)cc3)cccn2c1N(C)C(=O)CCC1CCCC1 | 0.7 | -26.3 | · | i | -8.0 | 27.7
COc1ccc(NC2=CC(c3cccc(OC)c3)N(c3ccc(OC)cc3)C2=O)cc1 (stereo not given) | 2.0 | -8.5 | -11.8 | i | 9.3 | 46.9*
COc1cccc(OC)c1C(=O)Nc1ccc(N2CCN(C(=O)c3cccs3)CC2)cc1 | -3.4 | 3.7 | 0.4 | i | -2.1 | -4.8
CC(=O)NC(C)(c1ccccc1)c1nc(-c2cnc3ccccc3c2)cs1 (stereo not given) | 10.2 | 3.3 | · | i | -3.4 | -6.9
Cc1ccc(C(=O)N2CCCC(CCC(=O)NCc3ccc(F)c(F)c3)C2)cn1 (stereo not given) | 2.0 | 11.9 | 13.5 | ? | -1.6 | -13.0
O=C(Nc1ccc(N2CCOCC2)cc1)c1cccc(S(=O)(=O)N2CCCC2)c1 | -0.6 | -29.0 | 1.2 | i | -11.5 | 33.6*
O=C(C1CCCCCC1)N1CC[C@@H](N2CCC(O)CC2)[C@H](O)C1 | -10.9 | 6.2 | 1.2 | i | -8.7 | -14.6
CC(C)(C)c1ccc(C(=O)CCC(=O)OCC(=O)NCCc2ccc(S(N)(=O)=O)cc2)cc1 | -3.6 | -19.3 | -22.2 | i | 2.5 | 46.9*
CS(=O)(=O)NN1C(=O)c2ccccc2NC1c1c[nH]c2ccccc12 (stereo not given) | 1.0 | 1.0 | 5.0 | + | -2.5 | 8.4
O=C1CCC/C(=N/NC(=O)c2ccc(CN3c4cccc5cccc(c45)S3(=O)=O)cc2)C1 | 0.8 | 5.0 | -2.1 | i | 18.8* | -7.2
CCOC(=O)N1CCC(NC(=O)CS(=O)(=O)Cc2nc(-c3ccccc3C)oc2C)CC1 | 2.2 | -12.0 | -4.7 | + | -1.5 | 14.6
COCOCCn1cc(CN2CCS(=O)(=O)N(Cc3ccc(-c4ccc(Cl)c(Cl)c4)cc3)C(C(C)C)C2=O)nn1 (stereo not given) | -1.4 | 4.7 | · | i | 1.8 | 7.7
SMILES | SKN-1 inh | M1 PAM | ATG4B inh | Myeloid diff 2 | M1 ag | M1 antag
Cc1cccc(N2CCN(CC(=O)Nc3ccc(S(=O)(=O)N4CCOCC4)cc3)CC2)c1C | -7.3 | -5.7 | -5.9 | + | 1.7 | 17.3
O=C1NCCCCC1NS(=O)(=O)c1ccc(Cl)cc1 (stereo not given) | 9.4 | 19.2 | 4.8 | i | -3.5 | -27.3
Cc1cc(NC(=O)COC(=O)CCn2c(C)csc2=O)c([N+](=O)[O-])cc1C | -1.8 | 1.6 | · | i | -2.2 | 0.6
CCc1cc(=O)oc2cc(OCc3ccc(C(=O)O)o3)ccc12 | 10.1 | 6.8 | -6.0 | + | -0.2 | -6.9
CC(C)c1ccc2c(c1)C1(NN=C(c3ccccc3)S1)C(=O)N2 (stereo not given) | 8.4 | -11.1 | -3.8 | · | -5.1 | 30.4*
CCCCn1c(N)c(N(CCC(C)C)C(=O)C2=NN(c3ccccc3)C(=O)CC2)c(=O)[nH]c1=O | -6.5 | -2.5 | 2.4 | i | -4.0 | 5.7
Cc1onc(-c2ccccc2Cl)c1C(=O)N(Cc1nc(-c2ccccc2)no1)C1CCCCC1 | 3.2 | 4.5 | 16.4 | + | -2.8 | 0.7
Nc1c(C(=O)NCC2CCCO2)c2nc3ccccc3nc2n1-c1ccccc1 (stereo not given) | -9.2 | -15.7 | -13.0 | i | 2.9 | 28.4*
Fc1ccc(-n2nnc(-c3nccs3)n2)cc1 | 71.4* | 2.4 | -1.0 | i | -6.0 | 1.0
Cc1c(C)n(CCc2ccccc2)c2ncnc(NCCO)c12 | 14.8 | -3.9 | -6.0 | i | -4.6 | 4.2
Cc1ccc(S(=O)(=O)N2CCCCC2C)cc1[N+](=O)[O-] (stereo not given) | -11.3 | -2.8 | -1.0 | i | -4.5 | 1.9
CCN(CC)CCN1C(=O)c2ccccc2NC1c1ccccc1F (stereo not given) | 7.8 | -37.1 | -2.6 | i | -12.1 | 89.5*
C/C(=N\O)c1ncc(C(F)(F)F)cc1Cl | -0.7 | 4.5 | 5.8 | i | -5.1 | -1.6
C/C=C1\NC(=O)[C@H](C)NC(=O)[C@@H](NC(=O)[C@@H](Cc2ccc(O)cc2)NC(=O)[C@@H](NC(=O)/C(C)=C/C)C(C)C)[C@@H](C)OC(=O)[C@H](CCCCc2ccc(O)cc2)NC(=O)[C@@H](CCC(=O)OC)NC1=O | 16.4 | 8.2 | · | i | -0.2 | -30.9
O=C(/C=C/c1cccs1)c1ccc(NC(=O)c2cccc(Br)c2)cc1 | 21.9 | -1.2 | 0.8 | i | -0.2 | 14.8
Cc1ccccc1OCCC(=O)Nc1cc(S(=O)(=O)N2CCCCC2)ccc1N1CCN(C)CC1 | 7.8 | -12.9 | -11.0 | i | 34.3* | 19.1
Cc1nc(NC(=O)c2ccccc2)sc1-c1cc(C(=O)N2CCOCC2)nn1Cc1ccccc1 | -17.2 | 5.8 | · | i | -5.7 | -14.2
O=C(COC(=O)c1cc([N+](=O)[O-])ccc1NCCO)Nc1cccc(S(=O)(=O)N2CCCC2)c1 | 3.3 | -18.9 | -18.5 | i | -7.4 | 39.7*
[O-][n+]1cc(Cl)cc(Cl)c1 | -3.0 | -0.9 | · | i | -0.4 | -11.6
O=S(=O)(c1ccccc1C(F)(F)F)N1CCN(c2ncnc3sccc23)CC1 | 0.6 | -18.5 | -5.3 | i | -0.2 | 29.0*
Fc1ccc(NCc2cn3ccccc3n2)cc1 | 9.4 | 0.1 | 2.3 | + | -3.7 | -7.0
